This is one part of a sample in which hits are shown more often than they occur.
Dicer inh – blocks human Dicer maturation of pre-miR-21. cat-ELCCA pre-miR-21 Dicer processing, chemiluminescence; stronger effect = higher value. z-score at 25 µM. 47,000 compounds, 6% hits. AID 1347074; in the data active means z-score above about 3, passing the limit was not always enough;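 further: higher signal means more uncleaved substrate so more Dicer inhibition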
Target sequence (Q9UPY3 whole entry, looked up): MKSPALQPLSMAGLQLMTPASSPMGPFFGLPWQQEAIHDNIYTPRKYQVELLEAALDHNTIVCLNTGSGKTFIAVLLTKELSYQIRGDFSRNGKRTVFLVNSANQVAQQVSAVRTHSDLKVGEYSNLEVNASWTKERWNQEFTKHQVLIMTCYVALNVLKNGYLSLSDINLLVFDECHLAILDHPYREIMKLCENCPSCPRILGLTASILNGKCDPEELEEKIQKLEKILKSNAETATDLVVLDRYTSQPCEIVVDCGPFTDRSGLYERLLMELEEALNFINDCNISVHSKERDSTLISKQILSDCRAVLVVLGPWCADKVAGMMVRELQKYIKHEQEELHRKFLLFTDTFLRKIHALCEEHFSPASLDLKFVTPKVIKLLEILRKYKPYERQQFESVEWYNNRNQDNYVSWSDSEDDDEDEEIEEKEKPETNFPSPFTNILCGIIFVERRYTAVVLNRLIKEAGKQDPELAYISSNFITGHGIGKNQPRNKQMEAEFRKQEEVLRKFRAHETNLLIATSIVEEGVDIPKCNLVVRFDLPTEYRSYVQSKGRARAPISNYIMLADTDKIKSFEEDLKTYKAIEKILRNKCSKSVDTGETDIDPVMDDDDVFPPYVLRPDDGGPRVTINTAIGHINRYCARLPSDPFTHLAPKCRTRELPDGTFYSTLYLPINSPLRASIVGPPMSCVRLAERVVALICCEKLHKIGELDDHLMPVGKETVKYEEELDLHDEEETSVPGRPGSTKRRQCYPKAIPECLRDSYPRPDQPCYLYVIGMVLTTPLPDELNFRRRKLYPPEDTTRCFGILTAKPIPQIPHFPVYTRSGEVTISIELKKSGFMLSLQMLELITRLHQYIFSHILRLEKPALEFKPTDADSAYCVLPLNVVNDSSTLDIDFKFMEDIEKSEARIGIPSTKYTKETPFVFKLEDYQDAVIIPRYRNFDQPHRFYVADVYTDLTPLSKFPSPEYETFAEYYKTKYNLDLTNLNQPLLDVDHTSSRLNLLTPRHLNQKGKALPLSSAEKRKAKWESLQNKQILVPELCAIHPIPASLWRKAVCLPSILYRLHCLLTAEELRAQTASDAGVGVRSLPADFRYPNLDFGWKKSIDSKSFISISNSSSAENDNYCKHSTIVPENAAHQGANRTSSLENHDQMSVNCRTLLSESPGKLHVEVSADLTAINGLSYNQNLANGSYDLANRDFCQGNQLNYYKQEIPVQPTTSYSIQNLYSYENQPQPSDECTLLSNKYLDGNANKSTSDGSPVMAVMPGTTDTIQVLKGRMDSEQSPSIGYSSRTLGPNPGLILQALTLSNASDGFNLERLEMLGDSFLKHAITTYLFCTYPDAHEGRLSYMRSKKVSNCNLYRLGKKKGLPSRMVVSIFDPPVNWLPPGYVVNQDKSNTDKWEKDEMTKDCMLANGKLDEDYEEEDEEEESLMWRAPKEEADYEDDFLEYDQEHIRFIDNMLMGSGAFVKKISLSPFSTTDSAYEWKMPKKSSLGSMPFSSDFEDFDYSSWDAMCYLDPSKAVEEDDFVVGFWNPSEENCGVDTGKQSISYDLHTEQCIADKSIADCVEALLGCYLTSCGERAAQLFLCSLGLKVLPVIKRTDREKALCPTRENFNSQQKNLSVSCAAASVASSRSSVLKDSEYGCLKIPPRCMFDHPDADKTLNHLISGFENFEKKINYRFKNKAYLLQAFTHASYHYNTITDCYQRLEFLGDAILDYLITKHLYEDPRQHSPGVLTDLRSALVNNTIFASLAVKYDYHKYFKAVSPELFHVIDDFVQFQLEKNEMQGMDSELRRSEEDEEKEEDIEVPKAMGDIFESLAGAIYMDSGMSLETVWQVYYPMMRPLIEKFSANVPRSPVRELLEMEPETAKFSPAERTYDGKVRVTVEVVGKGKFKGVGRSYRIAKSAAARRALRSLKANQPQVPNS
Hits are given with their value; i = inactive.

SMILES | Dicer inh
COc1ccc(-c2nnc3c4cnn(-c5cccc(C)c5)c4ncn23)cc1OC | i
CCC1SC2=NC(C)=C(C(=O)OCc3ccccc3)C(c3ccccc3)N2C1=O (configuration not stated) | i
CC(C)(O)C#Cc1ccc(C2NCCS2)cc1 (configuration not stated) | 259
O=c1c(Cc2ccccc2)c(O)c2ccccc2n1Cc1ccccc1 | i
CCSCCOC(=O)C1=C(C)NC2=C(C(=O)CC(c3ccc(OC)cc3)C2)C1c1cccc(O)c1 (configuration not stated) | i
COC(=O)C1=C(C)NC2=C(C(=O)CC(c3ccccc3)C2)C1c1ccccc1F (configuration not stated) | i
CC(=O)Nc1cc(C)c(NS(=O)(=O)c2ccc(C)cc2)c(C)c1 | i
COc1ccc(C(=O)c2sc(Nc3ccccc3)nc2-c2ccccc2)cc1 | i
CC(=O)NN(C)c1ccc(C(F)(F)F)cc1NC(=O)c1sc2ccccc2c1Cl | i
COc1ccc(C(=O)Oc2ccc(N(C)C3=NS(=O)(=O)c4ccccc43)cc2)cc1OC | i
Cc1ccccc1Cn1c(CO)nc2ccccc21 | i
COC(=O)COc1ccccc1C1C(C(=O)OC)=C(C)NC2=C1C(=O)c1ccccc12 (configuration not stated) | i
O=C1C(=O)N(CCCn2ccnc2)C(c2ccco2)/C1=C(\O)c1ccc(F)cc1 (configuration not stated) | i
Oc1ccccc1C=NCC1CCC(CN=Cc2ccccc2O)CC1 (configuration not stated) | i
Cc1ccc(C2C3=C(CC(c4ccccc4)CC3=O)Nc3nc(C(F)(F)F)nn32)cc1 (configuration not stated) | 3
N#CC1=CNc2ccccc2N=C1N | i
FC(F)(F)c1cnc(NN=C2C3CC4CC(C3)CC2C4)c(Cl)c1 | i
CCCS(=O)(=O)N1CCN(Cc2cc(Br)ccc2O)CC1 | i
COc1cc(C2SCc3cc(C)c(C)cc3CS2)ccc1O | i
COc1cc2nc(C(C)(C)C)oc(=O)c2cc1OC | 4.12
Clc1ccc(-c2noc(C3CCCCC3)n2)cc1 | i
COC(=O)c1ccc(CN2C(=O)C(=O)c3ccccc32)o1 | 3.7
CC1CN(C(=S)Nc2cccc3ccccc23)CC(C)O1 (configuration not stated) | i
COc1cccc(Oc2ccc(OC)cc2C(=O)NN)c1 | i
CC(C)COC(=O)Cn1nnc2sc3c(c2c1=O)CCC(C)C3 (configuration not stated) | i
SMILES | Dicer inh
C(#Cc1cncc(-c2nc(-c3ccccc3)no2)c1)c1ccccc1 | i
O=C(c1cccs1)c1nn(-c2cccc(Cl)c2)c2nc(=O)c(Cc3ccc(Cl)cc3)nn12 | i
O=C1CC(c2ccc(Cl)cc2)CC2=C1C(c1ccc3c(c1)OCO3)Nc1ccccc1N2 (configuration not stated) | i
O=C(Nc1ccccc1)Nc1cccc(NC(=O)Nc2ccccc2)c1F | i
O=C(CN1C(=O)c2ccccc2S1(=O)=O)c1ccccc1 | i
O=C(CC(Sc1ccccc1C(=O)O)c1ccc(F)cc1)c1cccc(F)c1 (configuration not stated) | i
C#CCOC(=O)Nc1c(-c2ccccc2)noc1C | i
O=C1CC(c2cccc(Cl)c2)Cc2nc(N3CCN(Cc4ccc5c(c4)OCO5)CC3)ncc21 (configuration not stated) | i
C#CCOCCCS(=O)(=O)O | i
O=C(Cc1ccc2ccccc2c1)Nc1ccc(Br)c(C(F)(F)F)c1 | i
Cc1nc2c(cnn2-c2ccccc2)c(=O)n1N | i
c1ccc(Nc2nc3c(s2)CCCC3)cc1 | 4.03
CN(C)CCCN1C(=O)C(O)=C(C(=O)c2cc3ccccc3o2)C1c1ccc(N(C)C)cc1 (configuration not stated) | i
C=CCN1C(=O)C2(/C(=C(/O)c3ccc4c(c3)CC(C)O4)C(=O)C(=O)N2CCCOC)c2ccccc21 (configuration not stated) | i
O=[N+]([O-])c1ccc(-c2nnnn2Cc2ccccc2)cc1 | i
Cc1ccc2nc(SCc3nc(-c4ccccc4C)no3)[nH]c2c1 | 3
Cc1ccc(C2Nc3ccccc3NC3=C2C(=O)CC(c2cccs2)C3)cc1 (configuration not stated) | 3.24
O=C(c1cnc2cc(-c3ccccc3)nn2c1)c1cc(Cl)ccc1O | i
CC(=O)O[C@@H]1[C@H]2OC(C)(C)O[C@H]2O[C@@H]1C1COC(C)(C)O1 (some centres not stated) | i
CCCCOC(=O)C1=C(C)NC2=C(C(=O)CC(C)(C)C2)C1c1ccc(O)cc1 (configuration not stated) | i
Cc1cccc(NC(c2cccnc2)c2ccc3cccnc3c2O)c1 (configuration not stated) | i
Cc1ccc(OCCn2c(SCC(O)CO)nc3ccccc32)cc1 (configuration not stated) | i
CCC(C)OC(=O)C1=C(C)NC2=C(C(=O)CC(c3ccccc3)C2)C1c1ccc(N(C)C)cc1 (configuration not stated) | 3.34
CCOC(=O)NC(=O)/C(C#N)=C/c1ccc(N(C)C)cc1 | 3.4
COc1c(Cl)cc(Cl)c(OC)c1C(=O)NC(=O)Nc1c(C)cc(Br)cc1C | i
SMILES | Dicer inh
COC(=O)CSc1ncnc2ccsc12 | i
O=C(C1=C(O)C(=O)N(CCCN2CCOCC2)C1c1cccnc1)c1cccs1 (configuration not stated) | i
O=C(NNC(=S)NCCc1ccccc1)c1ccncc1 | i
CCCCC#Cc1ccc(C(=O)N/N=C/c2ccc(C(F)(F)F)cc2)o1 | i
COc1ccc(/C=C2/N=C(c3ccccc3)N(Cc3ccc(F)cc3)C2=O)cc1 | 3.9
C[C@]12CC[C@@H](O)CC1CCC1C2CC[C@](C)(C(=O)O)C1/C=C1/Nc2ccccc2C1=O (some centres not stated) | i
N#CC(=C1SCCS1)S(=O)(=O)c1ccc(Cl)cc1 | i
O=C(NC(=S)N1CCSCC1)c1ccccc1 | i
COc1ccc(-n2ncc(NC(=O)NCc3ccccn3)c2C)cc1 | i
Cc1cc(C)c2c(n1)sc1c(=O)n(-c3cccc(Cl)c3)c(=O)[nH]c12 | i
CC1=C(C(=O)OCC2CCCO2)C(c2cccc(Br)c2)C2=C(CC(C)(C)CC2=O)N1 (configuration not stated) | i
CN1N=C(c2ccc3ccccc3c2)CC1c1ccc(F)cc1 (configuration not stated) | i
COc1ccc(-c2oc3ccc(C)cc3c(=O)c2O)cc1 | i
O=C(O)CCC(NC(=O)OCc1ccccc1)C(=O)O (configuration not stated) | i
COc1ccc(OC)c(NC(=O)C(=O)NN)c1 | i
Cc1ccccc1CN1C(=O)C(O)(CC(=O)c2ccccn2)c2cc(Cl)ccc21 (configuration not stated) | i
Cc1ccc(C2C(C(=O)OC(C)C)C(=O)CC(C)(O)C2C(=O)OC(C)C)cc1 (configuration not stated) | i
O=C(NC1CCCC1)c1cc2n(n1)C(C(F)(F)F)CC(c1ccc(F)cc1)N2 (configuration not stated) | i
O=C(Cn1c(=O)oc2ccccc21)Nc1ccc(N2CCOCC2)cc1 | i
Cc1ccc(C)c(C2Nc3ccccc3NC3=C2C(=O)CC(c2cccs2)C3)c1 (configuration not stated) | 3.37
C=CCOc1cccc(C(Nc2cccc(C)n2)c2ccc3cccnc3c2O)c1 (configuration not stated) | i
COC(=O)c1ccc(C(=O)OC)c(NC(=O)C2CC3CCC2C3)c1 (configuration not stated) | 4.3
Cc1csc2nc(CN3CCOCC3)[nH]c(=O)c12 | i
Cc1ccc(S(=O)(=O)Nc2ccc(O)c(Br)c2)cc1 | i
O=C1C(=O)N(CCCN2CCOCC2)C(c2ccc(F)cc2)/C1=C(\O)c1ccc(Cl)cc1 (configuration not stated) | i
SMILES | Dicer inh
CC1=N/C(=C/c2ccc(C)c(C)c2)C(=O)O1 | i
CCc1cc(C(=O)c2ccc(OC)cc2)c(NC(=O)CSc2nnc(-c3cccs3)n2C)s1 | i
O=C1C2CCCCC2C(=O)N1CC(=O)N1CCc2ccccc21 (configuration not stated) | i
O=C1CC(c2cccc(Cl)c2)Cc2nc(NCc3ccco3)ncc21 (configuration not stated) | i
Cc1c(C)c(NC(=O)/C=C/C(=O)O)c(C)c(C)c1NC(=O)/C=C/C(=O)O | 3.5
CC1=CC(C)C2(CO)COC(c3cccnc3)C1C2C (configuration not stated) | i
O=C1CC(c2ccccc2)CC(O)=C1C=Nc1ccccc1Cl (configuration not stated) | i
